Rows were chosen to be rich in hits. Some 1.8% of all compounds tested hit in one or more screens of this group.
TLR4-MyD88 inh: inhibitors of human TLR4-MyD88 binding. O00206. Cell-based TLR4-MyD88 binding inhibition assay. inhibition, % at 10 µM. 0.06% of 16,000 active. AID 811; in the data active = inhibition above about 45%
Target sequence (O00206 whole entry, looked up): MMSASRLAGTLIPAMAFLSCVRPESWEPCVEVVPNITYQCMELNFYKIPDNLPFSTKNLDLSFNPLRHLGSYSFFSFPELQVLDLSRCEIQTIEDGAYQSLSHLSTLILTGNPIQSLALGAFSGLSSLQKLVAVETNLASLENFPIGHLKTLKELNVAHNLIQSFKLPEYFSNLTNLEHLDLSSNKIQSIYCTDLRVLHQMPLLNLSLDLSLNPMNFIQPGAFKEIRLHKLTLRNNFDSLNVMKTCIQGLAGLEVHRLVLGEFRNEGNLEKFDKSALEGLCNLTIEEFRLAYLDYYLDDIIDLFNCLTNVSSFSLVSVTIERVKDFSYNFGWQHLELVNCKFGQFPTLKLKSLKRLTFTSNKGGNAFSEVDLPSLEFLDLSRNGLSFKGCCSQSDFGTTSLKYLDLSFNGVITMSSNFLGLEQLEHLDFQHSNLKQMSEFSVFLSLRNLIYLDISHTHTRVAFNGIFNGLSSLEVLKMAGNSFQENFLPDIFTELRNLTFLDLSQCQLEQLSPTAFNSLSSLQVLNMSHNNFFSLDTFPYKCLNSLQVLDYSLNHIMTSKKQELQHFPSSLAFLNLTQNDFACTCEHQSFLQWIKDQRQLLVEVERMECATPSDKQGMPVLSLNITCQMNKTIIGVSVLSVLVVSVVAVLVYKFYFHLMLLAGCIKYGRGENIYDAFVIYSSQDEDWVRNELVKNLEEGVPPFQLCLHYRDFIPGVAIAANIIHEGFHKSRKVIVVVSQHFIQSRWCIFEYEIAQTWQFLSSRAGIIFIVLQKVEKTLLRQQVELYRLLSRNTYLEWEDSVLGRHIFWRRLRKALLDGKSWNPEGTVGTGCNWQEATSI
S1P1 ag: activates the human S1P1 receptor | P21453 | S1P1 agonist cell-based reporter assay | activation, % at 4.5 µM | 1.5% of 16,000 active | AID 1044; in the data active = activation above about 80%
rat GALR2 agon: GALR2 (rat) receptor agonism; O08726; cell-based GALR2 agonist screen; activation, % at 10 µM; 0.5% of 16,000 active; in the data active = activation above about 15%
The depositor's hits bear a star; . = no result given.

SMILES | TLR4-MyD88 inh | S1P1 ag | rat GALR2 agon
CS(=O)(=O)/C(C#N)=C\c1ccc(Cl)s1 | 6 | -5 | -5
Cc1cc(SCC#N)c(C)cc1Cl | 4 | 1 | -4
COc1c(Cl)cc(Cl)c(OC)c1C(=O)O/N=C(\N)c1ccc([N+](=O)[O-])o1 | -9 | 35 | -5
O=C(Cc1cccs1)Nc1cc(C(F)(F)F)ccc1OCC(F)(F)F | 3 | -24 | -4
N#C/C(=C\Nc1ccc(F)cc1)S(=O)(=O)c1cccs1 | 5 | 0 | -2
N#CC(C#N)=NNc1ccc2c(c1)OCCO2 | 7 | 94* | -12
CC(=O)NC(c1ccccc1)n1cncn1 (stereo unspecified) | -1 | -9 | -6
CCN(CC)c1ccc(/C=C/c2ccc([N+](=O)[O-])cc2C#N)cc1 | 7 | 104* | -13
Cc1nc2ccccn2c1C(=O)NNS(=O)(=O)c1sc2ccc(Cl)cc2c1C | -3 | 100* | -6
COc1c(Cl)cc(Cl)cc1-c1csc(NC(=O)C(Cl)(Cl)Cl)n1 | -8 | 89* | -8
N#C/C(=C\c1cccs1)C(=O)N1CCOCC1 | 4 | 100* | -7
CC1CC(=O)Nc2ccccc2N1S(=O)(=O)c1cn(C)cn1 (stereo unspecified) | 9 | 121* | -6
COC(=O)C1=C(C)NC(=O)C1CC(=O)O (stereo unspecified) | -7 | 3 | -6
Fc1cccc(N=Cc2ccc(Cl)c(Cl)c2)c1 | -13 | 5 | -8
Cc1cc(C)c2c(c1)CC(C)(C)/C(=N/NC(=O)CC#N)C2=O | -6 | 5 | -4
COC(=O)/C(=C\c1ccc(OC(C)=O)c(OC)c1)NC(=O)c1ccccc1 | 11 | -8 | -7
Cc1noc(C)c1NC(=O)NC(=O)c1c(F)cccc1Cl | 10 | 10 | -5
COc1cc(C(=O)NC(=S)Nc2nc(-c3ccc(F)cc3)cs2)cc(OC)c1OC | -3 | -9 | 3
Cn1cnc([N+](=O)[O-])c1Sc1ccc(C(F)(F)F)cn1 | -4 | 2 | 35*
Cc1cc(C(=O)Nc2c(-c3ccccc3)c(C(F)(F)F)nn2C)no1 | -12 | -1 | -6
CCOC(=O)Nc1nc2ccc(C)cc2[nH]1 | -1 | 6 | -6
COc1ccccc1Nc1snc2sc(C(=O)c3ccc(C)cc3)c(N)c12 | 6 | -6 | -4
Cc1ccc([N+](=O)[O-])cc1S(N)(=O)=O | 12 | -5 | -8
O=C1c2ccccc2S(=O)(=O)N1CCS(=O)(=O)c1ccc(Cl)cc1Cl | . | 91* | -2
COc1ccc(C(N)=O)cc1OC1CCCC1 | -7 | -18 | -3
SMILES | TLR4-MyD88 inh | S1P1 ag | rat GALR2 agon
Cc1ccc(NC(=S)N(C)/N=C/c2ccccn2)cc1Cl | -46 | -2 | -5
Cc1nnsc1C(=O)NCc1cc(F)cc2c1OCOC2 | 5 | 4 | -3
C#CCOC(=O)Nc1cnc(Sc2ccccc2)c(C(F)(F)F)c1 | 12 | 11 | -8
COc1ccc(-c2c(C#N)c(=O)[nH]c3c2c(C)nn3-c2ccccc2)cc1 | -10 | 1 | -6
CCOc1ccc(C(C)=O)cc1OCC | 11 | -3 | -5
O=C(NNc1c([N+](=O)[O-])cc(C(F)(F)F)cc1[N+](=O)[O-])c1ccccc1-n1cccc1 | -3 | 109* | -9
Cc1cc(-c2nnc(-c3cccc(C(F)(F)F)c3)o2)no1 | -1 | 80* | -3
Cc1n[nH]c(=O)c(Cc2ccc(Cl)cc2)n1 | 6 | -1 | -2
Cn1c(-c2ccccn2)n[nH]c1=S | 3 | 88* | -10
Cc1oc2ccccc2c1CC(=O)NNC(=S)Nc1cccc(C(F)(F)F)c1 | 7 | 0 | -6
NC1=NNC(=O)/C1=C\c1cc([N+](=O)[O-])ccc1N1CCOCC1 | -9 | -3 | 25*
NC(=S)c1cccc(-n2cccc2)c1 | 3 | 5 | -3
Cc1ccc(SCC(=O)NCc2cccs2)cc1 | 10 | -7 | -6
CCCSc1ccc([N+](=O)[O-])c(NC(=NCCS(=O)(=O)O)NC(=O)OC)c1 | -3 | -14 | -5
COc1ccc(-n2ncc(C(=O)Nc3ccccc3Oc3ccccc3)c2C)cc1 | -11 | 48 | -12
Cn1nccc1NC(=O)/C(C#N)=C/c1cccc(Cl)c1 | -10 | -2 | -5
CCn1nc(C)c([N+](=O)[O-])c1C(=O)Sc1cccc(Br)c1 | -3 | -4 | -6
CCCCNc1ccc2c3c(cccc13)C(=O)N(CCCC)C2=O | 55* | 74 | -12
N/C(=N\OC(=O)c1cccc(Cl)c1)c1cccc(C(F)(F)F)c1 | -2 | 99* | -6
Cc1c(CC(=O)NNS(=O)(=O)c2ccccc2C(F)(F)F)sc2ccc(Cl)cc12 | 3 | 19 | -7
O=C(NNC(=O)c1cc(C(F)(F)F)cc(C(F)(F)F)c1)c1ccc(Cl)cc1 | -1 | -8 | -11
COC(=O)C1=CN2c3ccccc3SC2(C(=O)OC)C(C(=O)OC)=C1C(=O)OC (stereo unspecified) | . | 99* | -5
COC(=O)c1ccccc1-n1cccc1C(=O)OC | 4 | -1 | -3
CS(=O)(=O)/C(C#N)=C/c1ccccc1OCc1c(Cl)cccc1Cl | -5 | 30 | 18*
C/C(=N\O)c1ccc2c(c1)CCC2 | 13 | 1 | -5
SMILES | TLR4-MyD88 inh | S1P1 ag | rat GALR2 agon
Cc1csc2ncnc(NNC(=O)c3ccc(Cl)cc3)c12 | 1 | 35 | -11
CC(ONC(=O)c1cc(C(F)(F)F)cc(C(F)(F)F)c1)C(=O)Nc1ccc(Cl)cc1 (stereo unspecified) | -3 | 110* | -8
O=[N+]([O-])c1ccc(N2CCCCCC2)c([N+](=O)[O-])c1 | -6 | 40 | -6
N#CCOc1nc(-c2ccccc2)cc(-c2ccco2)c1C#N | 0 | -50 | 22*
FC(F)(F)c1cccc(-c2noc(-c3ccc(-c4cccs4)s3)n2)c1 | 5 | 20 | -7
CC(=NCCc1ccccc1)C1CCOC1=O (stereo unspecified) | 8 | 114* | 0
O=C(/C(=C\c1cccs1)c1ccsc1)N1CCOCC1 | 6 | -4 | -5
CC(=O)Nc1cc([N+](=O)[O-])ccc1-n1cc(C)c(C(F)(F)F)n1 | 50* | -3 | -4
O=C1CN(c2ccc(OC(F)(F)F)cc2)C(=O)CN1CC1CC1 | 6 | 3 | 44*
N#CC(C#N)=Cc1ccc(-c2cc(C(F)(F)F)cc(C(F)(F)F)c2)s1 | -2 | 11 | 5
COc1cc(Sc2ccc(Cl)cc2)ccc1[N+](=O)[O-] | 3 | 7 | -2
C/C(=N\OC(=O)c1ccc(Cl)cc1)c1cc(-c2ccccc2)no1 | 3 | -12 | -8
CSc1ncnc2c1nnn2Cc1ccccc1 | -1 | -6 | -8
COC(=O)c1cnc(Sc2ccccc2NC(=O)c2cccs2)c([N+](=O)[O-])c1 | -11 | 14 | -8
Cc1c(NCN2C(=O)CCC2=O)cc2c(c1[N+](=O)[O-])C(C)(C)CC2(C)C | -5 | 81* | -10
CCC(=O)Nc1cccc2c(NC(=O)CC)cccc12 | 12 | 82* | -4
Oc1[nH]c2ccccc2c1N=Nc1nc(-c2ccc(Br)cc2)cs1 | -1 | 82* | -7
CN(C)C(=O)/C=C/c1ccccc1 | 1 | -8 | -4
O=C(NNC(=O)c1cccs1)c1csc(COc2ccccc2Cl)n1 | 0 | -2 | -7
O=C(O)Cc1ccc(C(=O)CSc2ccc(Cl)cc2)s1 | 8 | -4 | -5
N/C(=N\OC(=O)c1ccc(-c2cccs2)s1)c1cccc(C(F)(F)F)c1 | 11 | 65 | -5
c1coc(-c2nc3ccccc3nc2-c2ccco2)c1 | -1 | -4 | -4

Screens deposited in PubChem BioAssay by The Scripps Research Institute Molecular Screening Center.
